Assay results as given in PubChem BioAssay AID1346378 (National Center for Advancing Translational Sciences (NCATS), 2018).
Hit rate of the full screen: of about 420,000 compounds, about 540 (0.13%) were called active. Many of the other results were omitted from the sample, so actives are more common in it than they were. A number with no mark means an inactive call. Rule as the data show it: active = activity change below about -50%; inconclusive = mostly about -30% to -49%; inactive = weaker than that.
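For activity change, negative = inhibition in this document: -100% = wells without enzyme as full effect.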

What follows are molecules tested against Phosphatidylinositol 4-kinase type 2-alpha (Homo sapiens) (UniProt Q9BTU6) (assay: qHTS for small molecular inhibitors of PI4K2A). Conditions: purified PI4K2A, ADP-Glo luminescence, 1 h; at 76.9 µM, active compounds read low.
Sequence of Phosphatidylinositol 4-kinase type 2-alpha (Homo sapiens) (Q9BTU6 whole entry, looked up): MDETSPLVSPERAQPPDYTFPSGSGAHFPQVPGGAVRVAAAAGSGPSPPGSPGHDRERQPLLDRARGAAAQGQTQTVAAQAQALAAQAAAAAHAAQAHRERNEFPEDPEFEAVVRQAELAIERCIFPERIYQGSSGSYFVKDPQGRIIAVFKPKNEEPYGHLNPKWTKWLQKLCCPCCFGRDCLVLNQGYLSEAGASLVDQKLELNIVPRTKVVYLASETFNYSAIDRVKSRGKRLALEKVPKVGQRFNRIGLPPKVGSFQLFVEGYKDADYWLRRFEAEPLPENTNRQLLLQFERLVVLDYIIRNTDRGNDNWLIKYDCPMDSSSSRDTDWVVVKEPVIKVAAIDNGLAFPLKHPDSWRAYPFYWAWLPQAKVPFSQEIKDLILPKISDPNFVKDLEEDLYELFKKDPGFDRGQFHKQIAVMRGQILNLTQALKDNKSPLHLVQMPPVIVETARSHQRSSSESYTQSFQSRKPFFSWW
Procedure, shortened: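 PI4K2A activity was measured by ADP-Glo luminescence: enzyme (4 ug/mL stock) and phosphatidylinositol (1.2 mM stock) in Tris pH 7.5/MgCl2/EGTA/Triton X-100 buffer were reacted with ATP (300 microM stock) for one hour at ambient temperature.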
CCC(=O)N1CCc2cc(S(=O)(=O)NC(C(=O)NCCc3ccc(C)cc3)C(C)C)ccc21 (centres undefined) showed an activity change, negative = inhibition of -3.91%.
With CCc1ccccc1NC(=O)Cc1ccc(NC(=O)N2CCCCc3ccccc32)cc1 the activity change, negative = inhibition was -0.392%.
Work on O=C(C1CC1)N1CCc2cc(Br)cc(S(=O)(=O)N3CCN(c4ccccc4F)CC3)c21 yielded an activity change, negative = inhibition of -2.46%.
Molecule CCNC(=O)c1cnn(-c2ccccc2)c1-c1ccccc1 has an activity change, negative = inhibition of 2.38%.
CCOC(=O)c1ccc(NC(=O)Cn2cc(S(=O)(=O)Cc3ccccc3F)c3ccccc32)cc1 gave an activity change, negative = inhibition of -0.867%.
Work on COc1ccc(Nc2ncc(C(=O)Nc3cc(C)ccc3OC)c3ccccc23)cc1 yielded an activity change, negative = inhibition of 2.21%.
For CC1(C)O[C@@H]2[C@H](O1)[C@@H](CO)O[C@H]2n1c(N2CCCCC2)nc2c(N)ncnc21, the activity change, negative = inhibition was -54.5% (active).
With CCCc1nn2c(=O)cc(COC(=O)c3ccc(NC(=O)C(C)Oc4ccccc4)cc3)nc2s1 (centres undefined) the activity change, negative = inhibition was -2.75%.
O=C(OCCN1CCOCC1)c1cccnc1Nc1cccc(C(F)(F)F)c1 was tested, and the activity change, negative = inhibition was 1.58%.
With CC(=O)/C(C)=N/O the activity change, negative = inhibition was -0.649%.
Work on O=C(CC1Oc2ccccc2NC1=O)NCc1ccc(F)cc1 (centres undefined) yielded an activity change, negative = inhibition of -3.94%.
CNC(=O)c1ccc(-c2nc(CN3CCc4ccccc43)c(C)o2)cc1 showed an activity change, negative = inhibition of 2.42%.
CC(=O)Nc1ccc(NC(=O)c2cc3sccc3n2Cc2ccc(F)cc2)cc1 was tested, and the activity change, negative = inhibition was -0.493%.
Molecule Cc1ccc(-c2cn3c(n2)sc2cc(C(=O)NCCCc4ccccc4)ccc23)cc1 has an activity change, negative = inhibition of -1.39%.
In the case of CCCc1c2oc(C(=O)O)cc(=O)c2cc2c(=O)cc(C(=O)O)n(CC)c12, the activity change, negative = inhibition is reported as 0.586%.
CC(C)(C)c1ccc(OCC(=O)N2CCC(c3nc4ccccc4s3)CC2)cc1 gave an activity change, negative = inhibition of -3.91%.
In the case of CCOCCCn1c(SCC(=O)Nc2ccc(CC)cc2)nc2ccccc2c1=O, the activity change, negative = inhibition is reported as 2.57%.
Work on O=C(OCC(O)CO)c1ccccc1Nc1ccnc2c(C(F)(F)F)cccc12 (centres undefined) yielded an activity change, negative = inhibition of 0.766%.
CC(=O)c1ccc(NC(=O)c2nc3nc(C)cc(C(F)F)n3n2)cc1 showed an activity change, negative = inhibition of 0.438%.
CCc1ccc(NC(=O)c2cc(S(=O)(=O)NC3CCCCCC3)ccc2F)cc1 gave an activity change, negative = inhibition of 1.04%.
CCOC(=O)c1cccc(NS(=O)(=O)c2cc(-c3cnc(C)o3)ccc2OC)c1 was tested, and the activity change, negative = inhibition was -9.3%.
With Cc1cc(C)cc(-n2ccnc2SCC(=O)Nc2nc3ccccc3s2)c1 the activity change, negative = inhibition was -3.54%.
In the case of COc1cccc(NC(=O)CN2C(=O)c3ccccc3Sc3ncccc32)c1, the activity change, negative = inhibition is reported as 0.541%.
For CN[C@@H]1[C@@H](O)[C@@H](O[C@@H]2[C@H](O)[C@H](O[C@H]3OC(CN)=CC[C@H]3N)[C@@H](N)C[C@H]2N)OCC1(C)O (some centres undefined), the activity change, negative = inhibition was 3.62%.
CCC(=O)Nc1ccc2nc(SCC(=O)N3CCc4ccccc43)sc2c1 gave an activity change, negative = inhibition of -5.07%.
For Cc1ccccc1OCc1nc2c3cnn(-c4ccccc4F)c3ncn2n1, the activity change, negative = inhibition was -3.76%.
Molecule CCOC(=O)c1c(C)[nH]c(C)c1S(=O)(=O)N1CCC(C(=O)Nc2ccc(C)c(Cl)c2)CC1 has an activity change, negative = inhibition of 0.586%.
With COc1ccc(-c2cc(C(=O)NC(Cc3c[nH]c4ccccc34)C(=O)O)c(C)o2)cc1OC (centres undefined) the activity change, negative = inhibition was -4.82%.
Work on CCc1ccccc1NC(=O)c1sc2nc3c(cc2c1N)CN(Cc1ccccc1)CC3 yielded an activity change, negative = inhibition of -2.17%.
With CC(=O)c1c(C)n(S(=O)(=O)c2ccc(Cl)cc2)c2ccc(NS(=O)(=O)c3ccc(Cl)cc3)cc12 the activity change, negative = inhibition was 2.95%.
In the case of COC(=O)c1cc(NC(=O)CCS(=O)(=O)c2cc(Br)cc3c2N(C(=O)C2CC2)CC3)cc(C(=O)OC)c1, the activity change, negative = inhibition is reported as 1.45%.
In the case of O=C1CCCc2cc(S(=O)(=O)N3CCCC(C(=O)NCc4ccccc4)C3)ccc2N1 (centres undefined), the activity change, negative = inhibition is reported as -5.19%.
For COc1ccc(-c2cc(=O)oc3cc(OCC(=O)N[C@@H](Cc4c[nH]c5ccccc45)C(=O)O)ccc23)cc1, the activity change, negative = inhibition was -51.9% (active).
For CCC1=Nc2cc(C(=O)NCC(C)c3ccccc3)ccc2Sc2ccc(C)cc21 (centres undefined), the activity change, negative = inhibition was -0.814%.
Cc1cc(NS(=O)(=O)c2ccc3oc(=O)c4ncn(C)c4c3c2)ccc1Br showed an activity change, negative = inhibition of 3.97%.
CCCC(=O)Nc1cc(C(=O)NCc2ccc(OC)cc2)ccc1S(=O)(=O)c1ccc(Cl)cc1 showed an activity change, negative = inhibition of 1.05%.
For Cn1c(-c2ccco2)nc2cc3ccccc3cc21, the activity change, negative = inhibition was -59.4% (active).
In the case of COc1cc(CNC(=O)c2cc3n(n2)CCCN(Cc2cccc(F)c2)C3=O)cc(OC)c1OC, the activity change, negative = inhibition is reported as -0.346%.
Molecule CCCCC12CN3CC(C)(CN(C1)C3c1ccc(O)c(OC)c1)C2=O (centres undefined) has an activity change, negative = inhibition of 0.484%.
For CCCCN(C)CCCNC(=O)CN1N=C(c2ccc(OC)cc2)CCC1=O, the activity change, negative = inhibition was -1.59%.
CCCCOCCOC(=O)c1cccnc1 gave an activity change, negative = inhibition of 0.377%.
For COc1cc(/C=C/C(N)=O)cc(OC)c1OC, the activity change, negative = inhibition was -0.706%.
Molecule CS(=O)(=O)N1CCc2cc(C(=O)Nc3ccccc3)ccc21 has an activity change, negative = inhibition of -7.3%.
For CCCCCn1c(=O)[nH]c2cc(C(=O)Nc3ccc(F)cc3)ccc2c1=O, the activity change, negative = inhibition was 3.49%.
With Cc1ccc(-n2ncc3c(N4CCC(C(N)=O)CC4)ncnc32)cc1 the activity change, negative = inhibition was -0.0422%.
Cc1ccc(C(=O)Nc2ccccc2F)cc1S(=O)(=O)N1CCOCC1 showed an activity change, negative = inhibition of -6.24%.
In the case of Cc1ccc(-n2nc(C)c(C(=O)O)c2-n2cccc2)cc1, the activity change, negative = inhibition is reported as 3.8%.
Molecule CCOCCCNC(=O)c1c(NC(=O)Cc2coc3ccc(C)cc23)sc2c1CCC2 has an activity change, negative = inhibition of -1.23%.
With CCOC(=O)c1ccc(N2C(=O)c3[nH]nc(-c4ccccc4)c3C2c2ccc(C(C)C)cc2)cc1 (centres undefined) the activity change, negative = inhibition was 4.25%.
For C=CC1(C)CC(=O)C2(O)C(C)(O1)C(OC(C)=O)C(O)C1C(C)(C)CCC(O)C12C (centres undefined), the activity change, negative = inhibition was -8.1%.
Work on O=S(=O)(NCCc1nnc2ccc(SCc3ccc(Cl)cc3Cl)nn12)c1ccccc1 yielded an activity change, negative = inhibition of 1.68%.
With Nc1ncnc2c1c(I)cn2[C@@H]1C[C@H](N)[C@@H](O)[C@H]1O the activity change, negative = inhibition was -21.5%.
Molecule CCc1ccc(NC(=O)CCS(=O)(=O)c2cc3c(cc2Cl)NC(=O)CO3)cc1 has an activity change, negative = inhibition of 0.699%.
Work on O=C(CSc1cn(CC(=O)N2CCOCC2)c2ccccc12)Nc1ccccc1 yielded an activity change, negative = inhibition of -0.303%.
For CC1CC2C3CCC4=CC(=O)C=C[C@]4(C)[C@@]3(F)[C@@H](O)C[C@]2(C)[C@@]1(O)C(=O)CO (some centres undefined), the activity change, negative = inhibition was 2.22%.
For C[C@@H]1CCC[C@H](C)N1CCCC(O)(c1ccccc1)c1ccccn1 (some centres undefined), the activity change, negative = inhibition was -1.64%.
In the case of COc1cccc(C(=O)Nc2ccc(-c3cc(C(F)(F)F)nn3-c3ccccc3)cc2)c1, the activity change, negative = inhibition is reported as 4.36%.
For O=C(O)/C(=C/c1c(C(=O)O)[nH]c2cc(Cl)cc(Cl)c12)c1ccccc1, the activity change, negative = inhibition was -3.01%.
Work on Nc1ncnc2c1cnn2C1CC(O)C(CO)O1 (centres undefined) yielded an activity change, negative = inhibition of -25.1%.
OCC1OC(n2cnc3c(N4CCCC4)ncnc32)C(O)C1O (centres undefined) was tested, and the activity change, negative = inhibition was -0.936%.
CC(C)Sc1oc(-c2cccs2)nc1S(=O)(=O)c1ccc(Cl)cc1 showed an activity change, negative = inhibition of 2.5%.
CCOc1ccc(NC(=O)N(CC(C)C)CC(C)C)cc1 was tested, and the activity change, negative = inhibition was 7.41%.
Nc1[nH][nH]c(=O)c1N=Nc1ccc2c(c1)OCO2 showed an activity change, negative = inhibition of -6.7%.
For CCOc1ccc(NC(=O)c2ccc(NC(=O)COC(=O)c3ccc(NC(=O)CC#N)cc3)cc2)cc1, the activity change, negative = inhibition was -84.7% (active).
In the case of O=c1ccc2c(-c3ccccc3S(=O)(=O)O)c3ccc(O)c(O)c3oc-2c1O, the activity change, negative = inhibition is reported as -68% (active).
In the case of CCN1CCN(CCCNC(=O)c2ccc3c(c2)sc2nc(-c4ccc(OC)cc4)cn23)CC1, the activity change, negative = inhibition is reported as -72.4% (active).
In the case of CCOc1ccc(NC(=O)Cn2c(C)ccc(C#N)c2=O)cc1, the activity change, negative = inhibition is reported as 1.57%.
With COc1ccc(OC)c(NC(=O)C2CCCN(S(=O)(=O)c3ccc4c(c3)CCCC(=O)N4)C2)c1 (centres undefined) the activity change, negative = inhibition was -2.64%.
With Cc1ccc(NC(=O)Cn2cnc3nc4c(cc3c2=O)CCCC4)cc1Cl the activity change, negative = inhibition was 2.6%.
COc1ccc(-c2cc(=O)oc3cc(OC(C)C(=O)NCC4CCC(C(=O)O)CC4)ccc23)cc1 (centres undefined) showed an activity change, negative = inhibition of -0.472%.
O=C1/C(=C\c2ccc([N+](=O)[O-])cc2)CS(=O)(=O)C/C1=C/c1ccc([N+](=O)[O-])cc1 was tested, and the activity change, negative = inhibition was -53% (active).
For O=C(COC(=O)c1ccccc1)c1ccc2c(c1)OCCO2, the activity change, negative = inhibition was -52.5% (active).
With Nc1c(C(=O)O)cnn1-c1ccccc1 the activity change, negative = inhibition was -60.3% (active).
Work on CCc1ccc(NC(=O)c2cnc3c(-c4ccccc4)c(C)nn3c2C)cc1 yielded an activity change, negative = inhibition of 0.0021%.
Molecule COc1ccc(CCNC(=O)CCCn2c(=O)c3ccccc3n(Cc3ccc(F)cc3Cl)c2=O)cc1OC has an activity change, negative = inhibition of 1.26%.
With CCC(C)NC(=O)Cn1c(=O)n(-c2ccc(Cl)cc2)c(=O)c2c3c(sc21)CCCC3 (centres undefined) the activity change, negative = inhibition was -10.3%.
In the case of NCC[C@H](O)C(=O)N[C@@H]1C[C@H](N)[C@@H](O[C@H]2O[C@H](CN)[C@@H](O)[C@H](O)[C@@H]2O)[C@H](O)[C@@H]1O[C@H]1O[C@H](CO)[C@@H](O)[C@H](N)[C@@H]1O, the activity change, negative = inhibition is reported as “inactive”.
COc1ccc(-c2nc3ccccc3o2)cc1NC(=O)c1cc([N+](=O)[O-])ccc1N1CCOCC1 showed an activity change, negative = inhibition of -1.07%.
CCOc1ccccc1CNC(=O)C1CCCN(S(=O)(=O)c2ccc3c(ccn3C)c2)C1 (centres undefined) was tested, and the activity change, negative = inhibition was 2.73%.
Cc1ccc(Cc2c(-c3ccco3)nc3ccc(Cl)cn23)cc1 gave an activity change, negative = inhibition of -30%.
In the case of CN(Cc1ccccc1)C(=O)c1cn(C)c2ccc(S(=O)(=O)N(C)C3CCCCC3)cc2c1=O, the activity change, negative = inhibition is reported as 2.24%.
COC(=O)c1ccc(OC)c(Cn2c(=O)n(Cc3ccccc3)c(=O)c3c2c2cc(OC)ccc2n3C)c1 showed an activity change, negative = inhibition of 4.84%.
Molecule CCCn1c(=O)c2[nH]c(-c3ccc(OCC(=O)NCCN)cc3)nc2n(CCC)c1=O has an activity change, negative = inhibition of -1.34%.
Cc1ccc2onc(CC(=O)N3CCN(c4ccc(Cl)cc4)CC3)c2c1 showed an activity change, negative = inhibition of 2.89%.
